A selection: hits, their analogues and other compounds. The true share with any hit is near 4.6%.
KKLEB tox – reduces viability of KKLEB cystic fibrosis airway cells; KKLEB CF airway cells viability, ATPlite luminescence, overnight; stronger effect = lower value; cells stimulated with P. aeruginosa culture filtrate; activity change (cytotoxicity), % at 5 µM; 0.36% of 360,000 active;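 active = corrected activity change at or below -50% at 5 µM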
CF NFkB block – cystic fibrosis NF-kB activation inhibition | KKLEB NF-kB-GFP reporter, PAF-induced, GFP fluorescence overnight | inhibition, % at 5 µM | 0.86% of 360,000 active | AID 588850;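 active = at least 50% inhibition at 5 µM, scaled per plate between neutral and stimulator controls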;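 note: PAF is a Pseudomonas aeruginosa culture filtrate used as stimulus; plate controls were PAF-stimulated DMSO wells for no effect and unstimulated DMSO wells for full effect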
ABHD5 PLIN5 PPI – blocks binding of human ABHD5 to perilipin-5 | AID 602281 | 0.78% of 360,000 active | Q00G26+Q8WTS1 | inhibition, % at 4 µM | Split G. princeps luciferase complementation, luminescence, 4 h;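 active = inhibition above the mean inhibition across every tested compound plus 3 SD, cut at about 22% in these data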;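 note: 0% = DMSO only wells and the 100% control is not disclosed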
Mdm2-MdmX inh – disrupts the human Mdm2-MdmX interaction | SaOS-2 split-luciferase Mdm2/MdmX complementation, luminescence | inhibition, % at 8 µM | 3% of 330,000 active | AID 485346;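 active = inhibition of at least 50% at 8 µM in the primary screen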
Target sequence (O15151 whole entry, looked up): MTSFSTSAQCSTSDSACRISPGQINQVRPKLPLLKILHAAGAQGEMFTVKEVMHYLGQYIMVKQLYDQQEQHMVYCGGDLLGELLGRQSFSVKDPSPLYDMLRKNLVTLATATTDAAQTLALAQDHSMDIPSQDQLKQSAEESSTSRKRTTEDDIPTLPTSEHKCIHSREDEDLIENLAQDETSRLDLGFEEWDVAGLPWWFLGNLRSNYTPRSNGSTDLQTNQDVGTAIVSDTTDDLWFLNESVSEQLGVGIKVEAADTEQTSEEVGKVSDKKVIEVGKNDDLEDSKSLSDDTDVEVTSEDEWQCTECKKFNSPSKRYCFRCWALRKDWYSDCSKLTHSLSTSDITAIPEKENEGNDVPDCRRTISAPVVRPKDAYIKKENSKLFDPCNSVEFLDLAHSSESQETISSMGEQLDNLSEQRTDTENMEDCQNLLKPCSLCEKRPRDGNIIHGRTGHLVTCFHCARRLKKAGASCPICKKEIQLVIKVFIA
Target sequence (Q00987 whole entry, looked up): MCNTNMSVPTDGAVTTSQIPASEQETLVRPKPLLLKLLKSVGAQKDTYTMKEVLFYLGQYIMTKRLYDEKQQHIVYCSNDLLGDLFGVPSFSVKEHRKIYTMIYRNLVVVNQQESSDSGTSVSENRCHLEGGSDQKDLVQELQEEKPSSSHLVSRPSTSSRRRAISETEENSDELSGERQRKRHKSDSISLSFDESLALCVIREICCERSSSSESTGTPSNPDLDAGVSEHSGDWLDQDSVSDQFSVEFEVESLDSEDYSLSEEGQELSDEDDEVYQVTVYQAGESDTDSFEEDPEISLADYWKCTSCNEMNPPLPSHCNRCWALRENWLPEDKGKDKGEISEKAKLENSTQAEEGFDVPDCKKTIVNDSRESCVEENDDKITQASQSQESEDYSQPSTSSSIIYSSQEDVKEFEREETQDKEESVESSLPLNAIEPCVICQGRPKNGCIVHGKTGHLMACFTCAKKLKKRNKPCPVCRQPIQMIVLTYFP
Peg3 promoter – inhibitors of Peg3 promoter; 1.7% of 360,000 active; inhibition, % at 20 µM; HeLa PEG-Prom luciferase reporter, luminescence, overnight;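 active = inhibition of at least 50% at 20 µM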
HIF-2a inh – inhibitors of HIF-2a; 786-0 RCC cells HIF-2a reporter, luciferase luminescence, overnight; inhibition, % at 18.8 µM; 0.72% of 360,000 active; AID 624352;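 active = inhibition of the luminescence signal of 40% or more relative to plate controls, in a single-dose primary screen at 18.75 µM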
ABHD5-PLIN5 conf – ABHD5-PLIN5 interaction inhibition, confirmed; shares compounds with ABHD5 PLIN5 PPI; biochemical ABHD5-PLIN5 interaction, luminescence; inhibition, % at 4 µM; 67% of 2,200 active; AID 651612; in the data active = inhibition above about 23%;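 note: 0% = DMSO vehicle wells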
HNF4 split-luc – counter-screen for ABHD5-PLIN5 inhibitors: HNF4 split-luciferase. shares compounds with ABHD5 PLIN5 PPI. HNF4 dimerization, luminescence, biochemical. inhibition, % at 4 µM. 77% of 2,200 active;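 active = mean inhibition across replicate wells exceeding the computed hit threshold, cut at about 13% in these data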;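 note: light from luciferase halves that rejoin when HNF4 fusion proteins dimerize; 0% = DMSO only wells and the 100% control is not given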
HIF-2a inh conf – confirmation of HIF-2a inhibitors | 56% of 1,800 active | AID 651580 | shares compounds with HIF-2a inh | inhibition, % at 18.8 µM | 786-0 RCC cells, HIF-2a luciferase reporter luminescence, overnight;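 active = mean inhibition across four replicates of at least 40 percent at the single tested concentration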
HIF-1a counter – counter-screen for HIF-2a inhibitors: HIF-1a inhibition in MiaPaCa-2 cells; shares compounds with HIF-2a inh; MiaPaCa-2 HIF-1a luciferase reporter, desferoxamine, overnight; inhibition, % at 18.8 µM; 72% of 1,800 active; AID 651589;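 active = mean inhibition of the reporter signal across four replicates at the single tested dose of 50% or more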
Active calls of the source: *; · = no result given.

SMILES	KKLEB tox	CF NFkB block	ABHD5 PLIN5 PPI	Mdm2-MdmX inh	Peg3 promoter	HIF-2a inh	HIF-2a inh conf	HIF-1a counter	others
CCOC(=O)[C@]12Cc3c(cc(OC)c(OC)c3OC)[C@H]1N(C(C)C)C(=O)c1cc(OC)ccc12	·	·	20	·	·	26	·	·
Cc1nc2cc(-c3ccc(Cl)cc3)nn2c(C)c1CCC(=O)N1CCC2(CC1)OCCO2	-2	2	9	·	-10	81*	89*	68*
CC1CC(C)CC(C)C(O)C(C#N)=CC=CCC(C2CCCC2C(=O)O)OC(=O)CC(O)C(C)C1 (configuration not stated)	-48	86*	-6	·	51*	78*	76*	104*
Nc1ccc(CCN2CCN(c3cccc(C(F)(F)F)c3)CC2)cc1	-6	15	5	13	-23	-63	·	·
COC(=O)C1=C(C(=O)OC)C2OC1c1cc3ccccc3cc12	-18	42	81*	·	95*	86*	84*	59*	ABHD5-PLIN5 conf=78*;HNF4 split-luc=109*
C=CCNC(=S)/N=C/c1c(O)[nH]c(=O)[nH]c1=O	4	-8	28*	5	8	3	·	·	ABHD5-PLIN5 conf=1;HNF4 split-luc=6
O=c1c2ccccc2nc(/C=C/c2ccc(F)cc2)n1-c1ccccn1	·	·	·	40	·	·	·	·
CCOP(=O)(Nc1ccc2c(c1)C(=NNC(N)=S)c1ccccc1-2)OCC	-10	-56	-6	·	36	12	·	·
C[N+]12CCC(CC1)C(C(O)(c1cccc(Cl)c1)c1cccc(Cl)c1)C2 (configuration not stated)	4	-9	3	3	14	23	·	·
COc1ccc(CCNC2CCCCC2)cc1	5	-18	7	14	3	13	·	·
CCCCCN1C(=O)c2cc(OC)ccc2[C@@]2(C(=O)OCC)Cc3cc(Cl)ccc3[C@@H]12	·	·	39*	·	·	80*	97*	105*	ABHD5-PLIN5 conf=27*;HNF4 split-luc=30*
CCOC(=O)CNC(=O)N1Cc2ccccc2-n2nncc2C1	6	-1	3	·	1	-11	·	·
CC1OC(OC2C=C3CCC4C(CCC5(C)C(c6ccc(=O)oc6)CCC45O)C3(C)CC2)C(O)C(OC2OC(CO)C(O)C(O)C2O)C1O (configuration not stated)	-62*	95*	-5	·	98*	70*	32	105*
COc1ccc(CN2Cc3cnnn3-c3ccccc3C2C#N)cc1 (configuration not stated)	-3	7	58*	·	93*	90*	96*	105*	ABHD5-PLIN5 conf=91*;HNF4 split-luc=89*
CC(=O)OCC12CC(OC(=O)CC(C)C)C(C)=CC1OC1C(O)C(OC(C)=O)C2(C)C12CO2 (configuration not stated)	-63*	93*	2	·	97*	82*	79*	102*
CCN1C(=O)NC(=O)/C(=C\c2cn(CC(=O)N3CCCCC3)c3ccccc23)C1=O	-9	8	26*	-11	1	6	·	·	ABHD5-PLIN5 conf=20;HNF4 split-luc=20*
c1ccc2c(N3CCNCC3)cccc2c1	0	-9	6	32	-14	-11	·	·
CCOc1ccc(N2C(=O)NC(=O)/C(=C/c3cnc(SC)nc3)C2=O)cc1	0	0	28*	2	8	13	·	·	ABHD5-PLIN5 conf=71*;HNF4 split-luc=87*
Cc1ccc(N2C(=O)NC(=O)/C(=C/c3ccoc3)C2=O)cc1	2	2	6	·	5	25	·	·
O=C(CF)N(O)c1ccc(C=Cc2ccccc2)cc1	-13	-14	37*	·	-322	-218	·	·	ABHD5-PLIN5 conf=46*;HNF4 split-luc=-4
COc1cccc(NP(=O)(Oc2ccccc2Cl)Oc2ccccc2Cl)c1	-9	9	-5	-5	38	13	·	·
CCCCCC[N+](=O)[O-]	0	-8	2	15	-6	14	·	·
O=C(CSC1c2ccccc2-c2ccccc21)N/N=C/c1ccc(C(=O)O)cc1	12	9	-5	22	9	12	·	·
COC(=O)C1=C(c2ccccc2)C[C@@H]2CC[C@H]1N2C(=O)NC1CCCCC1	10	-24	-2	-3	-2	3	·	·
CC1CN1P(=O)(Oc1ccccc1)N1CC1C (configuration not stated)	2	-2	8	·	1	-4	·	·
SMILES	KKLEB tox	CF NFkB block	ABHD5 PLIN5 PPI	Mdm2-MdmX inh	Peg3 promoter	HIF-2a inh	HIF-2a inh conf	HIF-1a counter	others
Clc1ccc2c(c1)C(c1ccccc1Cl)=NCc1nnc(N3CCN(CCSc4ccccc4)CC3)n1-2	4	7	26*	40	12	8	·	·	ABHD5-PLIN5 conf=21;HNF4 split-luc=9
N#Cc1ccc(NC(=S)N2Cc3ccccc3-n3nncc3C2)cc1	2	2	-11	·	-13	14	·	·
C=CCCC[C@@H]1OC(=O)CNC(=O)C([C@@H](C)CC)NC(=O)[C@@H]2CCCN2C(=O)C([C@@H](C)CC)OC(=O)[C@H](Cc2ccccc2)N(C)C(=O)[C@H](C(C)C)NC(=O)C1(C)C (some centres not stated)	4	-24	22*	·	15	82*	-13	104*
N=C(N)c1c(O)n(C2CCCCC2)c(=O)n(C2CCCCC2)c1=O	-20	27	-42	39	77*	52*	24	97*
O=[N+]([O-])c1ccc(N2CCOCC2)c2c1no[n+]2[O-]	-92*	84*	6	·	96*	69*	58*	101*
O=C1NC2C(O)C(O)C(O)C(O)C2c2cc3c(c(O)c21)OCO3 (configuration not stated)	-49	86*	2	·	99*	66*	70*	105*

Assay outcomes from PubChem BioAssay.
